Assay outcomes (PubChem BioAssay)
Sampled rows, rich in hits. Any-hit rate of the full collection: about 0.4%.
GLA inh pH 4.5: alpha-galactosidase A (human) inhibition, pH 4.5 | AID 1467 | P06280 | 230,000 tested, under 10 active | activity change, negative = inhibition, % at 105 µM | purified enzyme, 4-MU-alpha-Gal fluorescence, pH 4.5;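 note: 0% = full activity with enzyme and -100% = basal without enzyme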
Target sequence (P06280 whole entry, looked up): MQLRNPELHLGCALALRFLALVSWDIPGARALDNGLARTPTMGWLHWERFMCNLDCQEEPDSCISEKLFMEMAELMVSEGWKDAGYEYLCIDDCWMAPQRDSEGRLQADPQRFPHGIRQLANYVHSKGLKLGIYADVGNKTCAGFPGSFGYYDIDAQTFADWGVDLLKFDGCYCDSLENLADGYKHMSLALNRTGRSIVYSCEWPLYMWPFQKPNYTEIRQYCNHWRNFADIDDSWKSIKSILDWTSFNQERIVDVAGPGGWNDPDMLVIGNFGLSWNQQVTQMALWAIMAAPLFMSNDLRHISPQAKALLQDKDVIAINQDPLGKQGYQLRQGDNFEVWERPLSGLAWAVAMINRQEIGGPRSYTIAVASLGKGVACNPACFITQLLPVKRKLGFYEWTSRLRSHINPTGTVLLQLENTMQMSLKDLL
GAA spleen mod: inhibits or activates alpha-glucosidase in human spleen homogenate. P10253. human spleen homogenate, 4-MU-alpha-glucoside fluorescence. Potency, µM (series often up to 79.9 µM), for inactives: at the top dose activity change, negative = inhibition, usual class: inhibitors. actives 0.006% (n = 240,000). AID 2112;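 note: potency is the fitted concentration of half-maximal effect; 0% = enzyme with vehicle and -100% = no enzyme basal signal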
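Compounds were titrated against alpha-glucosidase in spleen homogenate at pH 5.0, with 1 mM 4-methylumbelliferyl substrate for 40 min at 37 C. Reactions were quenched with pH 10 NaOH/glycine and fluorescence measured.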
GAA glycogen: GAA glycogen-cleavage inhibition or activation | P10253 | recombinant GAA, glycogen substrate, Amplex Red glucose oxidase fluorescence | Potency, µM (series often up to 76.4 µM), inactives show at the top dose activity change, negative = inhibition, most hits filed as inhibitors | actives 0.38% (n = 300,000);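 note: potency is the fitted concentration of half-maximal effect; 0% = full enzyme reaction and -100% = no-enzyme basal signal; the screen sought inhibitors and activators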
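Recombinant enzyme (4 nM final) with compounds titrated up to 77 uM and bovine liver glycogen (30 ug) in citrate pH 5.0, 0.01% Tween-20, 37 C 40 min. Released glucose detected by Amplex Red/glucose oxidase (Ex 573/Em 610); AC50 from Hill fits.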
GAA inh: inhibitors of human lysosomal alpha-glucosidase; actives 0.005% (n = 200,000); AID 1466; P10253; Potency, µM (series often up to 76.9 µM), without a hit: top-dose activity change, negative = inhibition, usual class: inhibitors; purified human GAA, 4-MU-alpha-glucoside fluorescence;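 note: potency is the fitted concentration of half-maximal effect; plate controls were uninhibited enzyme wells for no effect and no-enzyme background for full effect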
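Fluorescence at Ex 365/Em 440 nm from 4-methylumbelliferone reported enzyme activity after 20 min at room temperature. Reactions used 4 nM enzyme and 400 uM substrate at pH 5.0; curves fitted with the Hill equation.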
GLA spleen mod: alpha-galactosidase A (human) modulation. actives 0.008% (n = 240,000). Potency, µM (top dose mostly 80 µM), inactives show at the top dose activity change, negative = inhibition, usual class: inhibitors. human spleen homogenate, 4MU-alpha-Gal fluorescence, 40 min. P06280;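 note: potency is the fitted concentration of half-maximal effect; 0% = enzyme with vehicle and -100% = no enzyme basal signal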
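Human spleen homogenate (1 ug) was the enzyme source, with 4-methylumbelliferyl-alpha-D-galactopyranoside (1 mM final) in pH 5.0 citrate buffer with 0.01% Tween-20. Compounds were titrated; after 40 min at 37C, NaOH/glycine stop, 4-MU fluorescence read; AC50 from Hill fits.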
Starred values were filed as active, the others as inactive; ? = inconclusive; · = not tested or not shown; [ ] = remark or other dose. Calls come from the whole dose curve; as a rule, active = well fitted curve in the direction sought with a large enough effect; inconclusive = small, poorly fitted or top-dose-only effect, or another doubt; inactive = no such curve, though single readings can be large; an effect the other way counts as inactive or inconclusive.

SMILES	GLA inh pH 4.5	GAA spleen mod	GAA glycogen	GAA inh	GLA spleen mod
O=C(CN1CCN(c2ccccc2)CC1)NCc1ccc(F)cc1	·	·	-1%	·	·
Cc1[nH]n(-c2cccc3ccccc23)c(=O)c1/C=N/c1sc2c(c1C#N)CCC2	-7	4%	20µM*	-15%	9%
CCCCCCCCC	·	-2%	·	·	1%
Cc1ccc(S(=O)(=O)c2nnn3c2nc(N2CCN(c4ccccc4F)CC2)c2ccccc23)cc1C	·	·	2%[76.3 µM]	·	·
C[C@H](Cc1ccc(O)c(O)c1)[C@@H](C)Cc1ccc(O)c(O)c1	-2	-12%	·	·	11µM*
Oc1ccc(O)c(Cc2nc3ccccc3s2)c1	-11	-3%	5.6µM*	-18%	3%
Nc1n[nH]c2cc(=O)n(-c3cccc(C(F)(F)F)c3)nc12	-2	-19%	32µM*	-10%	3%
CCCCCCCC1(C)NC(=O)N(c2ccccc2)N1 (centres undefined)	4	-9%	25µM*	-12%	-5%
CCOc1ccc(Cc2nnc(SCC(=O)c3ccc(OC)cc3)o2)cc1	0	-5%	-8%	-14%	2%
Cc1ccc(C(=O)NNc2c3ccccc3nc3ccccc23)cc1	29	6%	?	·	0%
CN(C)c1cc(Cl)c2nonc2c1N	2	2%	13µM*	·	-7%
Nc1ccc2nc(-c3cc(Cl)c(N)c(Cl)c3)[nH]c2c1	0	-1%	12µM*	4%	-3%
Cc1ccn2c(Nc3ccccc3C)c(-c3ccccn3)nc2c1	0	-5%	4µM*	0%	0%
CN(C)c1ccc(N2C(=O)CC(Nc3ccc(N4CCOCC4)cc3)C2=O)cc1 (centres undefined)	-10	-2%	?	0%	-4%
Oc1ccc(-c2nc3ccccn3c2Nc2ccc3c(c2)OCCO3)cc1	·	·	13µM*	·	·
COc1cc(OC)c(NC(=O)Cn2c(=O)nc(-c3ccccc3)c3ccccc32)cc1Cl	·	·	-2%[76.3 µM]	·	·
CCOC(=O)c1cnc2c(C)cc(C)cc2c1Nc1cccc(C(=O)O)c1	·	·	13%[76.3 µM]	·	·
O=C(N/N=C/c1ccncc1)c1nc(-c2ccccc2)n2c1CCCCC2	-5	1%	-1%	-6%	5%
COc1cccc(CNC(=O)Cn2c(=O)oc3cc(S(=O)(=O)N4CCCC4)ccc32)c1	·	·	11%[76.3 µM]	·	·
N#Cc1ccc(N2CCN(S(=O)(=O)c3ccc4c(c3)CC(=O)N4)CC2)cc1	·	·	6.5µM*	·	·
COc1ccc(OC)c(N/C(C)=C/C(=O)c2ccncc2)c1	·	·	-11%[76.3 µM]	·	·
CCOc1ccc(S(=O)(=O)Nc2cc(Cl)ccc2O)cc1	-7	-8%	28µM*	-4%	-6%
Nc1ccc2nc(-c3ccc(Cl)cc3)[nH]c2c1	4	5%	0%	?	16%
COC(=O)CSc1cc([N+](=O)[O-])ccc1NC(=O)OC	5	-24%	5%	?	35µM*
CCS(=O)(=O)Nc1c(C(=O)O)[nH]c2ccccc12	0	-2%	5µM*	-7%	-3%
SMILES	GLA inh pH 4.5	GAA spleen mod	GAA glycogen	GAA inh	GLA spleen mod
Cc1ccc(Nc2c(-c3ccc(C)o3)nc3ncccn23)cc1	-6	6%	?	·	1%
O=C(NNC(=S)NC1CCCCC1)c1ccc(Cl)s1	0	-14%	50µM*	?	3%
O=C(N[C@H]1CCCc2ccccc21)O[C@@H]1C(=O)c2cc(Br)ccc2O[C@H]1c1ccc2c(c1)OCO2	-8	7%	·	·	19%
Oc1c(Cl)cc(Cl)c2c1NCCC2	-4	5%	14µM*	3%	0%
Cc1ccsc1C=Nc1c(C)n(C)n(-c2ccccc2)c1=O	-10	2%	3.1µM*	6%	12%
CCCCCCCc1cc2c(cn1)C(=O)C(C)(OC(C)=O)C(O)=C2Cl (centres undefined)	-1	-9%	·	·	-5%
CCn1c2ccccc2c2cc(CN3CCN(Cc4cc(OC)ccc4O)CC3)ccc21	-9	-1%	7.9µM*	-15%	1%
COCCn1c(=O)c(-c2ccc(F)c(F)c2)nc2cncnc21	·	-10%	·	·	-1%
O=C1NC(=O)/C(=C/c2cccc3ccccc23)S1	·	·	2%[76.3 µM]	·	·
COc1ccc(-c2nc3cnc(N4CCN(C)CC4)nc3n(-c3ccc(OC)cc3)c2=O)cc1	·	-10%	·	·	17%
Cc1sc2ncn(CC(=O)N3CCN(c4cccc(Cl)c4)CC3)c(=O)c2c1S(=O)(=O)N1CCC(C)CC1	·	·	-10%[76.3 µM]	·	·
Cc1cc(Nc2cccc(C(F)(F)F)c2)nc2ccc(NC(=O)c3cccnc3)cc12	·	·	-13%[76.3 µM]	·	·
Cc1ccc(SCc2cc(=O)c3c(=O)n(-c4ccccc4)[nH]c3[nH]2)cc1	-15	-2%	10µM*	-14%	-4%
CCN1CCN(c2cc3c(cc2F)c(=O)c(S(=O)(=O)c2ccc(OC)cc2)cn3CC)CC1	·	·	15%[76.3 µM]	·	·
O=c1cc(CSc2ccc(Cl)cc2)[nH]c2[nH]n(-c3ccccc3)c(=O)c12	-8	-14%	?	·	0%
O=c1cc2c(=O)oc3cc(O)c(O)oc3c2c(O)c1O	-2	4%	8.9µM*	-3%	4%
CC[C@H](C)[C@H](NC(=O)[C@H](Cc1ccc(O)cc1)NC(=O)[C@@H]1CCCN1C(=O)[C@@H](NC(=O)[C@@H](N)CCCCN)[C@@H](C)CC)C(=O)N[C@@H](CC(C)C)C(=O)O	·	4%	·	·	-5%
CCC1CCc2c(sc(NC(=O)C3c4ccccc4Oc4ccccc43)c2C#N)C1 (centres undefined)	·	·	-13%[76.3 µM]	·	·
CC(=O)Nc1ccc(Nc2nc(-c3sc(NC(C)=O)nc3C)cs2)cc1	·	·	-2%[76.3 µM]	·	·
C(=N\Nc1ccccn1)/c1c[nH]c2ccccc12	-10	0%	35µM*	·	2%
Cc1cccc(-c2noc(CNC(=O)c3ccccc3Br)n2)c1	·	·	16%[76.3 µM]	·	·
Cc1ccc(/C=N/c2sc3c(c2C#N)CCCCC3)o1	2	4%	?	-3%	4%
CCC/C=C(\CCC)C(NC(=O)Oc1ccc(F)cc1)c1ccc(C(=O)OC)cc1 (centres undefined)	5	5%	·	·	2%
CC(NC(=O)Nc1ccccc1O)(C(F)(F)F)C(F)(F)F	-14	3%	16µM*	-12%	6%
O=C(CSc1ncc(C(F)(F)F)cc1Cl)N1CCN(S(=O)(=O)c2ccccc2)CC1	-8	-30%	?	35µM*	5%
COC(=O)C(CCSC)NC(=O)C1CCN(c2ncnc3c2nc2n3CCCCC2)CC1 (centres undefined)	·	·	12%[76.3 µM]	·	·
Nc1nc(C2CCOCC2)cs1	2	0%	6%	·	1%
